{"source": "PubChem BioAssay AID485313", "about": "(National Center for Advancing Translational Sciences (NCATS), 2010)", "note": "The campaign covered roughly 320,000 compounds. About 7,600 (2.4%) were called active. Inconclusive results (about 3%) are left out. What follows is part of a selection rich in actives, with near analogues and random picks from the rest. Unmarked numbers belong to inactive results. Calls come from the whole dose curve; as a rule, active = well fitted activation curve with a large enough effect; inconclusive = small, poorly fitted or top-dose-only effect; inactive = no such curve, though single readings can be large or run the other way. Potency is the fitted concentration of half-maximal effect.", "data": [{"experiment": "qHTS Assay for NPC1 Promoter Activators; note: nearly all actives have a fitted effect of over 60% in size; for activation: % of control where 0% means no effect", "settings": "Huh7 NPC1 promoter luciferase reporter, 24 h; series mostly up to 9.22 µM; activation: at the top concentration", "excerpt": "NIH Chemical Genomics Center [NCGC] NIH Molecular Libraries Probe Production centers Network [MLPCN] MLPCN Grant: MH089375-01A1 Assay Submitter (PI): Yiannis A. Ioannou NCGC Assay Overview: Niemann Pick Type C (NPC) is a rare neurodegenerative lipidosis that is characterized by lipid storage in the endosomal/lysosomal system. Treatment modalities for this devastating disease are currently non-existent due to the severe obstacles associated with accessing the central nervous system with proteins or genes. The majority of mutations causing NPC disease are missense mutations that are distributed throughout the length of the NPC1 protein, with the most prevalent being the I1061T allele. Although NPC1 mutant proteins may be functional, they are typically trapped in the ER due to misfolding. […] We have developed and optimized a cell based luciferase reporter assay in 1536 well format for the identification of up-regulators of the mutant NPC1 promoter.\nThe NPC1 promoter is cloned in front of the luciferase reporter gene, therefore NPC promoter activation results in luciferase expression. Frozen stock of the NPC1 promoter transfected Huh7 cells were obtained from the laboratory of Dr. Yiannis Ioannou (The Mount Sinai School of Medicine, New York, NY). Cells were propagated and maintained at NCGC in medium containing RPMI-1640 supplemented with 10% FBS, 2mM L-glutamine, and 50ug/ml penicillin/streptomycin. Cells were harvested in and plated for assays in OP-MEM I reduced-serum medium supplemented with 10% FBS. The Amplite luciferase reporter gene assay kit was purchased from ABD Bioquest and prepared/stored according to manufacturers recommendations. qHTS Assay Setup: 1.#Dispensed 5ul of Huh7 cells stably expressing NPC1-luciferase at a density of 1500 cells per well 1536-well plates. 2.#Incubate cells at 37C, 5% CO2, and 95% humidity for 2 hours. 3.#Transferred 23nl per well of compound in DMSO solution. 4.#Incubated at 37C, 5% CO2, and 95% humidity for 24 hours. 5.#Dispensed 3ul per well of Amplite reagent(ABD Bioquest) per well. 6.#Incubate at ambient for 10 minutes. 7.#Read using the luminescence protocol on the ViewLux plate reader (Perkin Elmer).", "values": [{"smiles": "CC(=O)Oc1ccccc1C(=O)Nc1ncc([N+](=O)[O-])s1", "Potency": "501 nM (active)"}, {"smiles": "CN(C)C(=O)Oc1ccc2c(c1)O/C(=C\\c1ccccc1)C2=O", "Potency": "1580 nM (active)"}, {"smiles": "CC(=O)c1c(O)c(C)c(O)c(Cc2c(O)c3c(c(C(=O)/C=C/c4ccccc4)c2O)OC(C)(C)C=C3)c1O", "activation": "-13.6% [at 46.1 µM]"}, {"smiles": "CC[C@H]1CN2CCc3cc(OC)c(OC)cc3[C@@H]2C[C@@H]1C[C@H]1NCCc2cc(OC)c(OC)cc21", "Potency": "inactive"}, {"smiles": "CCOC(=O)c1c(-c2ccccc2)oc2ccc(OC(=O)N(C)C)cc12", "activation": "-20.2%"}, {"smiles": "CN(C)C(=O)Oc1ccc(OCc2cccc[n+]2C)cc1", "activation": "1.08%"}, {"smiles": "CN(C)c1ccc(NC(=O)CN2C3CCCC2CC(NC(=O)c2ccccc2)C3)cc1", "note": "(stereo not given)", "activation": "-8.85%"}, {"smiles": "CC(=O)NBr", "activation": "-7.1% [at 46.1 µM]"}, {"smiles": "CCOC(=O)c1ncn2c1[C@@H]1CCCN1C(=O)c1cc(OC)ccc1-2", "activation": "-2.98% [at 46.1 µM]"}, {"smiles": "CNCC[C@H](Oc1ccc(C(F)(F)F)cc1)c1ccccc1", "Potency": "inactive"}]}]}
